# Inconclusive results are not listed. Where a call stands in place of a potency, no number is given. Some compounds were tested as several samples or in several runs, with calls that do not always agree. Activity calls are given as the source filed them. Unless noted, calls follow the shape of the dose curve; as a rule, active = well fitted curve in the direction sought with a large enough effect; inconclusive = small, poorly fitted or top-dose-only effect, or another doubt; inactive = no such curve, though single readings can be large; an effect the other way counts as inactive or inconclusive.
# Key:
# [1] = target: Thioredoxin reductase 1, cytoplasmic (Rattus norvegicus) (UniProt O89049); assay: qHTS Assay for Substrates of Mammalian Selenoprotein Thioredoxin Reductase 1 (TrxR1) (AID 488772);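 also: series mostly up to about 57 µM; a drop in NADPH fluorescence below the no-compound background marks a TrxR1 substrate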
# Outline: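 In this dual-purpose format, potential substrates are identified from the first fluorescence read after selenite addition, not from the 8-minute delta. Rat enzyme is preincubated with NADPH and then with compound at ~22 deg C.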
# [2] = target: Thioredoxin reductase 1, cytoplasmic (Rattus norvegicus) (UniProt O89049); assay: qHTS Assay for Inhibitors of Mammalian Selenoprotein Thioredoxin Reductase 1 (TrxR1) (AID 488773); conditions: Potency: inhibition; also: nearly all actives have a fitted effect of over 40% in size; also: potency is read from the fitted curve at half-maximal effect
# Outline: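 Inhibition is scored from the loss of NADPH fluorescence between first and last reads of an 8-min kinetic run. Selenite (400 uM) was the substrate, added after 15 min compound preincubation at room temperature.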
# [3] = target: Flap endonuclease 1 (Homo sapiens) (UniProt P39748); assay: qHTS Validation Assay for the Inhibitors of Human Flap endonuclease 1 (FEN1) (AID 488816); also: potency is read from the fitted curve at half-maximal effect
# Outline: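 Steps: add FEN1 (10 nM reagent) or buffer only; pin compounds; hold 15 min at room temperature; start with substrate, 50 nM final; read at 0 and 15 min; correct, normalize and fit a four-parameter Hill curve.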
# [4] = target: M-phase phosphoprotein 8 (Homo sapiens) (UniProt Q99549); assay: qHTS Validation Assay for Inhibitors for MPP8 Chromodomain Interactions with Methylated Histone Tails (AID 488949); also: nearly all actives have a fitted effect of over 55% in size; also: potency is read from the fitted curve at half-maximal effect
# Outline: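 AlphaScreen proximity signal from streptavidin donor and Ni-chelate acceptor beads (10 ug/mL each) reported binding of MPP8 to trimethyl-K9 H3(1-18) peptide, both at 50 nM. The complex formed 30 min before a 30 min compound exposure at room temperature, in PBS pH 7.4.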
# [5] = target: Methanococcus maripaludis chaperonin (MmCpn) (UniProt Q6LX38); assay: High-Throughput Screening for Modulators of Cytosolic Chaperonin Activity: MmCpn Primary Screen (AID 488978);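 also: 50 nM MmCpn enzyme hydrolysing 30 µM ATP at 37 °C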
# Outline: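 ATPase activity of 50 nM MmCpn was assayed with 30 uM ATP, 10 minutes at 37C, after a 5 min compound preincubation at room temperature. ADP production was read as HTRF emission at 590 and 665 nm.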
# [6] = target: Transient receptor potential cation channel subfamily V member 1 (Homo sapiens) (UniProt Q8NER1); assay: HTS Assay for Compounds that Act as Enhancers of the Vanilloid Receptor 1 (AID 488979)
# Outline: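 TRPV1-expressing cells loaded with Fluo-8 calcium dye; compounds added and calcium influx read kinetically for 3 min (agonist phase), then capsaicin at EC20 added and read 2 min more for enhancement. Fluorescence ex 480/em 520 nm.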
# [7] = target: Thyrotropin receptor (Homo sapiens) (UniProt P16473); assay: qHTS Assay for Antagonists of the Thyroid Stimulating Hormone Receptor (AID 488980); also: series mostly up to about 58 µM
# Outline: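 Inhibition of cAMP raised by EC80 TSH (4 nM final) was read by HTRF, with lysate cAMP competing against cAMP-d2 for cryptate antibody after 30 min at room temperature. The cells were transfected HEK293 held in phosphodiesterase inhibitor RO 20-1724 at 70 uM.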
# [8] = target: D(1A) dopamine receptor (Homo sapiens) (UniProt P21728); assay: HTS Assay for Allosteric Agonists of the Human D1 Dopamine Receptor: Primary Screen for Agonists (AID 488981)
# Outline: (§1)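 Tetracycline-induced HEK293 T-REx cells force-coupled to calcium signalling were incubated overnight at 30 C and dye-loaded at room temperature. Calcium flux over 180 s after compound addition flagged agonists; a further 180 s read after EC20 dopamine flagged potentiators.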
# [9] = target: D(1A) dopamine receptor (Homo sapiens) (UniProt P21728); assay: HTS Assay for Allosteric Agonists of the Human D1 Dopamine Receptor: Primary Screen for Potentiators (AID 488982)
# Outline: as §1
# [10] = target: D(1A) dopamine receptor (Homo sapiens) (UniProt P21728); assay: HTS Assay for Allosteric Agonists of the Human D1 Dopamine Receptor: Primary Screen for Antagonists (AID 488983);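 also: calcium flux response to an EC80 dopamine challenge measured with no-wash dye; nearly all actives have a fitted effect of over 65% in size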; also: potency is read from the fitted curve at half-maximal effect
# Outline: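 Calcium flux readout, no-wash dye, inducible HEK293 T-REx D1 line (force-coupled). Compound added after 10 s baseline, 180 s kinetic read; then dopamine at EC80, further 180 s read.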
# [11] = Validation screen for small molecules that induce genotoxicity in human embryonic kidney (HEK293T) cells expressing luciferase-tagged ELG1 (AID 493106)
# Outline: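 qHTS format; 2,000 HEK293T ELG1-luc cells/well; 23 nL compound via pin tool; 16 hr, 37 °C/5% CO2; ONE-Glo, 30 min RT; luminescence read.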
# [12] = target: Thyrotropin-releasing hormone receptor (Homo sapiens) (UniProt P34981); assay: qHTS for Small Molecule Agonists and Allosteric Enhancers of Human TRH Receptor: Validation Screen for Agonists (AID 493127;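 active = calcium activation more than 3 SD above the typical response in the agonist read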;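 also: intracellular calcium rise by fluo-8 fluorescence before TRH EC20 addition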); conditions: TRH receptor agonist cell assay; at 2 µM; stronger effect = higher value
# Outline: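 Read-out: intracellular calcium release measured kinetically by FDSS (fluo-8, ex 480/em 530 nm), 1 reading/s after a 10-cycle baseline. TRHR cells, 2000/well, cultured 18 h at 33.5C, dye-loaded at room temp. Compound-evoked positive calcium signal flags agonists.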
# [13] = Nrf2 qHTS screen for inhibitors: Validation (AID 493153; active = well fitted inhibition curve with a large enough effect in the main read-out, with a control signal flat, not every such curve was filed as active); conditions: Potency: luciferase luminescence; viability change: measured here: cytotoxicity max response
# Outline: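 Concentration-response test in A549 ARE_Fluc reporter cells (5% FBS OPTI-MEM), compound exposure 18-24 h at 37°C, 5% CO2. Cell viability measured first by CellTiter-Fluor fluorescence; ARE-driven luciferase luminescence then measured as Nrf2 activity.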
# [14] = qHTS for Inhibitors of Cell Surface uPA Generation: Validation Assay (AID 493164);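 also: RAW 264.7 macrophage cells exposed to compound for 18 h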
# Outline: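 Compounds are titrated over seven points (2.45 nM–38.3 uM final) onto pre-plated RAW 264.7 cells and incubated for 18 h. Retained intracellular ATP, measured with ATP-Lite, indicates blocked lethal factor entry.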
# [15] = Validation screen for small molecules that induce DNA re-replication in SW480 colon adenocarcinoma cells (AID 504364)
# Outline: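 Read-out: total Hoechst intensity of nuclei by fluorescence scanning imager; hits raise the fraction of nuclei with elevated DNA content. Cells received compound for 48 hr at 37 C before a 40 min stain.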
# [16] = target: Chromobox protein homolog 1 (Homo sapiens) (UniProt P83916); assay: qHTS Validation Assay for Inhibitors of HP1-beta Chromodomain Interactions with Methylated Histone Tails (AID 488953); also: nearly all actives have a fitted effect of over 50% in size; also: potency is read from the fitted curve at half-maximal effect
# Outline: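 AlphaScreen proximity readout: streptavidin donor and Ni-chelate acceptor beads, 10 ug/mL final, 30 min dark, RT. Complex of 50 nM HP1-beta and 50 nM b-H3(1-18)K9me3 formed 30 min, then compound-treated 30 min; PBS pH 7.4/0.01% Tween-20.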
# [17] = target: ATPase family AAA domain-containing protein 5 (Homo sapiens) (UniProt Q96QE3); assay: Validation screen for small molecules that inhibit ELG1-dependent DNA repair in human embryonic kidney (HEK293T) cells expressing luciferase-tagged ELG1 (AID 493107); also: nearly all actives have a fitted effect of over 70% in size; also: potency is read from the fitted curve at half-maximal effect
# Outline: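 ELG1-luciferase HEK293T reporter; 5-fluorouridine + compound/DMSO, 16 hr, 37 °C, 5% CO2; ONE-Glo 30 min RT; luminescence read, qHTS format.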
# [18] = target: Galactokinase (Homo sapiens) (UniProt P51570); assay: qHTS Validation Assay for Inhibitors of Human Galactokinase (GALK) (AID 493189)
# Outline: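 Inhibition was measured as remaining ATP, detected by luciferase luminescence after a 1 h room-temperature reaction. Final conditions: 5 nM GALK, 100 uM galactose, 35 uM ATP, pH 8.0 HEPES buffer.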
# [19] = target: ATP-dependent 6-phosphofructokinase (Trypanosoma brucei brucei) (UniProt O15648); assay: qHTS Assay to Find Inhibitors of T. brucei phosphofructokinase: hit validation (AID 492961);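 also: luminescence reports ADP formed as PFK phosphorylates fructose-6-phosphate with ATP; series mostly up to about 51 µM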
# Outline: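 Percent activity derived from corrected luminescence, normalized between 0x and 1x enzyme controls, then fitted to concentration-response curves. Conditions: 1.25 nM PFK, 0.1 mM ATP, 0.5 mM F6P, 45 min RT.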
# Chain of Flap endonuclease 1 (Homo sapiens) (P39748 whole entry, looked up): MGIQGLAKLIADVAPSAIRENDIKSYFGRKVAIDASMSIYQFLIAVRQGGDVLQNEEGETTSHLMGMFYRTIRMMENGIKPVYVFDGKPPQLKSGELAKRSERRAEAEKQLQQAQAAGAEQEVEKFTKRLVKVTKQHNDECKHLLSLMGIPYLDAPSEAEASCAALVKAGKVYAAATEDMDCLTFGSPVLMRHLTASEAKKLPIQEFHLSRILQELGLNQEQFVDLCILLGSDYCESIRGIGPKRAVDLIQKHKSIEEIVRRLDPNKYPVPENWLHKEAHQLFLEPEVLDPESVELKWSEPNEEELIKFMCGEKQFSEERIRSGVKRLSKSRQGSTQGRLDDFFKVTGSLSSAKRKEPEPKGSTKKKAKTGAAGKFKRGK
# Chain of Thioredoxin reductase 1, cytoplasmic (Rattus norvegicus) (O89049 whole entry, looked up): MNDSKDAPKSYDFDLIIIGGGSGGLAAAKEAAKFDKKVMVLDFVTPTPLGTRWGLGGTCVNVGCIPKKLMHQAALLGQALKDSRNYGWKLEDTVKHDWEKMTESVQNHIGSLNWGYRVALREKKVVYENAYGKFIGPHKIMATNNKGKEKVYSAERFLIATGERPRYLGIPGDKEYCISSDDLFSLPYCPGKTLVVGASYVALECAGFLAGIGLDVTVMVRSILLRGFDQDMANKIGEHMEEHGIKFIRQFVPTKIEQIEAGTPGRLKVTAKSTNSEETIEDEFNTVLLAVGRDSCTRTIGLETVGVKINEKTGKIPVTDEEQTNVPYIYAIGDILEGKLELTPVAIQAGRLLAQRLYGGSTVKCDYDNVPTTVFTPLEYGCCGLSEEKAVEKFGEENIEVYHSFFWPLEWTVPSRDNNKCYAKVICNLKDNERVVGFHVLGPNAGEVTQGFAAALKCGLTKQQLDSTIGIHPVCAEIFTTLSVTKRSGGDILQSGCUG
# Chain of ATPase family AAA domain-containing protein 5 (Homo sapiens) (Q96QE3 whole entry, looked up, the tested form may be a part): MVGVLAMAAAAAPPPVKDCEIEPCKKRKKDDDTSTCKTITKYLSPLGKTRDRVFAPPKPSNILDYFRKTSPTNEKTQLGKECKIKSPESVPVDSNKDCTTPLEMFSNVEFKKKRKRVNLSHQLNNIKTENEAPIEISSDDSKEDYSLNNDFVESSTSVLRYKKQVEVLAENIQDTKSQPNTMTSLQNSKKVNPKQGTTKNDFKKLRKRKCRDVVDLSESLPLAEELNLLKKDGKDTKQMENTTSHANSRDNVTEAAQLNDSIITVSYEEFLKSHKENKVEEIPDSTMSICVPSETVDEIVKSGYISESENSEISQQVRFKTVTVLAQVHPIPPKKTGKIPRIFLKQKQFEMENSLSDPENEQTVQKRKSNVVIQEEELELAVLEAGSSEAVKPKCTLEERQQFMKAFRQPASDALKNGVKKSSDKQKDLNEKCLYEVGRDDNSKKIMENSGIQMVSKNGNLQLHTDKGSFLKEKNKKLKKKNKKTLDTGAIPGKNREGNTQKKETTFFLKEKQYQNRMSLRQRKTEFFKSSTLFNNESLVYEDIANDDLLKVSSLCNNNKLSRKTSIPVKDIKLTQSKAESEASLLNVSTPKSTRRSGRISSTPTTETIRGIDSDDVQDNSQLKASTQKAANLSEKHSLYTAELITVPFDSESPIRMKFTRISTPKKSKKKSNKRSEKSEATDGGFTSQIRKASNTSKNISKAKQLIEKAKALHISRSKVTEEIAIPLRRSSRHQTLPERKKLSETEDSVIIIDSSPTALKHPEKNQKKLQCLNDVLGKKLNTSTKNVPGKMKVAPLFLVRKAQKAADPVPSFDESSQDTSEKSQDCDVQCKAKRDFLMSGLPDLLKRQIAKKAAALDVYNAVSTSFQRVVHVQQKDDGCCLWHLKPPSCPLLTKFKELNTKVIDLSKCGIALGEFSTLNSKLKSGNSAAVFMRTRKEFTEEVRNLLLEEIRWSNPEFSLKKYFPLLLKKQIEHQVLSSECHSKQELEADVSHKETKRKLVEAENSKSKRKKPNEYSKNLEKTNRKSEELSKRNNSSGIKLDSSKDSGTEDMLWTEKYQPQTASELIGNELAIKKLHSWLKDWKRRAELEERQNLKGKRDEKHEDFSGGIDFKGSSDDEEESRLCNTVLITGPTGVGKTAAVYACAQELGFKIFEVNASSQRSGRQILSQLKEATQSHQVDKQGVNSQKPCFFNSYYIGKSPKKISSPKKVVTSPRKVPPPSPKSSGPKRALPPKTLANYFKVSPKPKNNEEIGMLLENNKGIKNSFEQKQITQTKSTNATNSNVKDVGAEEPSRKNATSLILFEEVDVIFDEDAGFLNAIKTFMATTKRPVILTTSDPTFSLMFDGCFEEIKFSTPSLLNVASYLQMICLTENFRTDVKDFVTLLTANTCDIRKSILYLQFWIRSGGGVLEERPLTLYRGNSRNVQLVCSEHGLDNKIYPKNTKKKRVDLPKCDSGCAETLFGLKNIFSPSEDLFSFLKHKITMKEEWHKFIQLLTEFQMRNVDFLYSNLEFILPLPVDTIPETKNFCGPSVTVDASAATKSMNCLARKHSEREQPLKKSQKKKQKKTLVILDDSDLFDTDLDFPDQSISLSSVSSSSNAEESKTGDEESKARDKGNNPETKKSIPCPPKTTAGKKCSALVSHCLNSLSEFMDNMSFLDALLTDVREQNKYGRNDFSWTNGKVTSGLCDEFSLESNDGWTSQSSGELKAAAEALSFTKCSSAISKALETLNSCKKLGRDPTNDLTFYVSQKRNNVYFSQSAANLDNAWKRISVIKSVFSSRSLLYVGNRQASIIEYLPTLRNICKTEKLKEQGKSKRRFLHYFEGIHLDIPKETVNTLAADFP
# Chain of Chromobox protein homolog 1 (Homo sapiens) (P83916 whole entry, looked up): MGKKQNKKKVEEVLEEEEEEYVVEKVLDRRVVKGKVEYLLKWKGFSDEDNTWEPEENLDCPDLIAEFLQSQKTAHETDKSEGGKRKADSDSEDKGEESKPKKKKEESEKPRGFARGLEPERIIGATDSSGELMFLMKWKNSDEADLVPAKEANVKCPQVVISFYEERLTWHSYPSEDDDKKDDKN
# Chain of M-phase phosphoprotein 8 (Homo sapiens) (Q99549 whole entry, looked up): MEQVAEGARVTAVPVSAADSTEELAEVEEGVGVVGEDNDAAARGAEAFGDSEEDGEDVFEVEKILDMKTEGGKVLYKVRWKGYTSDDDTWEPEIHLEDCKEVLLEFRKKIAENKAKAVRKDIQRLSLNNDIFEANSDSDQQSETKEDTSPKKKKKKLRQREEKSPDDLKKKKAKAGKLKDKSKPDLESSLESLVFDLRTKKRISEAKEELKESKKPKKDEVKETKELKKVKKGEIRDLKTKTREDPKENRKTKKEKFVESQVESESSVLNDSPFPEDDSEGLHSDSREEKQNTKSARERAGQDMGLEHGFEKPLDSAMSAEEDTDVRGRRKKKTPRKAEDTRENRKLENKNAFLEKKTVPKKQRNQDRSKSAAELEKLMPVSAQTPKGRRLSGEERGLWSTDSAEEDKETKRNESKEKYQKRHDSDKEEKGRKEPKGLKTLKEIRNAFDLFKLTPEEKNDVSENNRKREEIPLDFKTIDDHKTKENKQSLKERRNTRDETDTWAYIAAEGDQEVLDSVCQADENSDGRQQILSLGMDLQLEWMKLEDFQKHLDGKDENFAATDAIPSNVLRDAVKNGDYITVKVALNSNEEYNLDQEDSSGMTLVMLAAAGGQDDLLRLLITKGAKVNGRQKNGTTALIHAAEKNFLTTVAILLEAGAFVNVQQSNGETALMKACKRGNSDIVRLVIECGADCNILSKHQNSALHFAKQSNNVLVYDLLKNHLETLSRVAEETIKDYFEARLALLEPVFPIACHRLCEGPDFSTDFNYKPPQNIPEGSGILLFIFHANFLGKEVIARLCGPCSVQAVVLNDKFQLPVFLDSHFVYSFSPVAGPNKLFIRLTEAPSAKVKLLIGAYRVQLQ
# Chain of Galactokinase (Homo sapiens) (P51570 whole entry, looked up): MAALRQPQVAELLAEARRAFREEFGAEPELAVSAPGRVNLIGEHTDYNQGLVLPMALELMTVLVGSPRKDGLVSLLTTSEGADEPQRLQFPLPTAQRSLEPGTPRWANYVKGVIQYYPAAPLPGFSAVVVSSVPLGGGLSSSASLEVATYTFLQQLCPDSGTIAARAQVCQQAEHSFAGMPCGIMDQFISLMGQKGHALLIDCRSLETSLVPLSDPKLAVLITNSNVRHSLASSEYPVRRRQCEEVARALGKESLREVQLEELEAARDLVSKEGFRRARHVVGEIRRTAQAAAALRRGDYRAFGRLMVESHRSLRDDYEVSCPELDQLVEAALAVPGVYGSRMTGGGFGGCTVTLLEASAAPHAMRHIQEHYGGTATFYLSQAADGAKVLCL
# Chain of Transient receptor potential cation channel subfamily V member 1 (Homo sapiens) (Q8NER1 whole entry, looked up): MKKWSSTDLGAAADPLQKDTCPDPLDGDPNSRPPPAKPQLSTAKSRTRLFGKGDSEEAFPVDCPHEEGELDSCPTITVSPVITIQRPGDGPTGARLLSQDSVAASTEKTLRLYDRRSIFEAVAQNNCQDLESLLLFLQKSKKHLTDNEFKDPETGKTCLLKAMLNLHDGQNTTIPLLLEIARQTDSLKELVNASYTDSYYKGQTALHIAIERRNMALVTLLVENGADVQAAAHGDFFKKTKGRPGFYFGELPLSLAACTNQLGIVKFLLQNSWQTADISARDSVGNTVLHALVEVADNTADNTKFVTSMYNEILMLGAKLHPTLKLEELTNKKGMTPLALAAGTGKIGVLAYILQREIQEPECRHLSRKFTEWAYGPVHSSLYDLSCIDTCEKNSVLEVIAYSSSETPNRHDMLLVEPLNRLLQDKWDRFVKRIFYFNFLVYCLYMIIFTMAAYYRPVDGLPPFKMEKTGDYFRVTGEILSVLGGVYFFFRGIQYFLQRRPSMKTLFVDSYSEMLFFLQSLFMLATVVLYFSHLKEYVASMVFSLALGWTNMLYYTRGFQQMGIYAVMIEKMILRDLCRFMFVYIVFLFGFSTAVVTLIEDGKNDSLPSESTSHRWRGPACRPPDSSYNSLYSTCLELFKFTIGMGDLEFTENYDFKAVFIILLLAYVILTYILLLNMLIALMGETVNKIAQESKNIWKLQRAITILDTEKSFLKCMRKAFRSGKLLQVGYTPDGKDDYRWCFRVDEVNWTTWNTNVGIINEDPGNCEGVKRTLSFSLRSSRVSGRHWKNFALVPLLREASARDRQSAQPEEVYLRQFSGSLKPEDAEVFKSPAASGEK
Compound,outcome [1],Potency [2],Potency [3],Potency [4],outcome [5],outcome [6],outcome [7],Potency [8],Potency [9],Potency [10],Potency [11],activation [12],Potency [13],viability change [13] [%],outcome [14],Potency [15],Potency [16],Potency [17],outcome [18],Potency [19]
COc1cc(CC(C)N)c(OC)cc1I (configuration not stated),inactive,inactive,inactive,inactive,inactive,inactive,inactive,inactive,inactive,inactive,inactive,0.562% (inactive),inactive,-12.3,inactive,inactive,,,,
COc1ccc2c(c1)c(CCN1CCOCC1)c(C)n2C(=O)c1cccc(Cl)c1Cl,inactive,inactive,inactive,,inactive,,,inactive,inactive,inactive,inactive,,,,inactive,,44.7 µM (active),8.2 µM (active),,
NC(=O)c1ccc(OCC(O)CN2CC=C(c3ccc(F)cc3)CC2)cc1 (configuration not stated),inactive,inactive,inactive,inactive,inactive,inactive,inactive,,inactive,,inactive,4.62% (inactive),inactive,16.7,,,,inactive,,
C[C@@H]1O[C@H](C[N+](C)(C)C)CS1,inactive,inactive,,inactive,inactive,inactive,inactive,,inactive,inactive,inactive,11.2% (inactive),inactive,8.63,inactive,,inactive,,inactive,
CC(N)Cc1c[nH]c2ccc(OCc3cccs3)cc12 (configuration not stated),inactive,inactive,inactive,inactive,inactive,,inactive,,inactive,inactive,inactive,3.5% (inactive),inactive,-4.81,,inactive,,inactive,inactive,
O=[N+]([O-])c1ccc2nc(N3CCNCC3)ccc2c1,inactive,inactive,,inactive,inactive,inactive,inactive,,inactive,,,1.44% (inactive),,,,inactive,,inactive,inactive,
CN1CCc2cc(O)cc3c2[C@H]1Cc1ccc(O)c(O)c1-3,inactive,13.4 µM (active),3.77 µM (active),,inactive,,,inactive,inactive,3.16 µM (active),inactive,,inactive,-1.2,inactive,,1.34 µM (active),20.6 µM (active),,
CCCN(CCC)[C@@H]1CCc2cccc(O)c2C1,inactive,inactive,inactive,inactive,inactive,inactive,inactive,inactive,inactive,inactive,inactive,0.5% (inactive),inactive,-3.45,inactive,inactive,,inactive,inactive,
COC(=O)N1CCN(C(=O)Cc2ccc(Cl)c(Cl)c2)C(CN2CCCC2)C1 (configuration not stated),inactive,inactive,inactive,inactive,inactive,inactive,inactive,inactive,inactive,inactive,inactive,0.875% (inactive),inactive,0.492,inactive,inactive,,inactive,inactive,
CCn1cnc2c(Nc3cccc(Cl)c3)nc(N[C@@H]3CCCC[C@@H]3N)nc21,inactive,inactive,,39.8 µM (active) and inactive,inactive,,inactive,,inactive,inactive,inactive,3.88% (inactive),,,,,39.8 µM (active),4.61 µM (active),inactive,
COc1ccc2[nH]cc(CCN)c2c1,inactive,,inactive,inactive,inactive,inactive,inactive,inactive,inactive,inactive,inactive,-2.62% (inactive),inactive,0.303,inactive,inactive,inactive,inactive,inactive,
O=C1CC[C@@]2(O)C3Cc4ccc(O)c5c4C2(CCN3CC2CC2)[C@H]1O5 (some centres not stated),inactive,inactive,,inactive,inactive,inactive,inactive,inactive,inactive,inactive,inactive,1.31% (inactive),inactive,-12.7,,inactive,inactive,inactive,,inactive

# — PubChem BioAssay (NCATS)
